This is part of a sample that, as a whole, favours compounds with a hit. Of some 79,000 tested, about 15% had one in any assay. Values without a mark were called inactive. Active and inactive are the calls of the source. Cut-off read from the data, not from the text of the source: active = growth inhibition above about 70%; inactive = the rest.

Assay [1] can be described thus: NCI Yeast Anticancer Drug Screen. Data for the rad50 strain (AID 155).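 Note: 0% = growth of vehicle-only cultures of the same strain.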 The settings on record: S. cerevisiae rad50 strain growth inhibition; at 50.0 µM; stronger effect = higher value. In short, it runs like this:
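A DNA repair-deficient yeast mutant serves as the test organism; compound-induced growth inhibition is calculated against vehicle-treated cells.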

Assay [2] can be described thus: NCI Yeast Anticancer Drug Screen. Data for the mec2-1 strain (AID 157). To be noted: S. cerevisiae mec2-1 strain, at 50.0 µM, stronger effect = higher value. Put shortly:
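Vehicle-treated cultures served as reference for growth inhibition of compound-exposed mec2-1 yeast.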

Assay [3] can be described thus: NCI Yeast Anticancer Drug Screen. Data for the sgs1 mgt1 strain (AID 161).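 Note: 0% = growth of cultures given vehicle only.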 To be noted: S. cerevisiae sgs1 mgt1 strain, at 50.0 µM, stronger effect = higher value. Put shortly:
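Mutant yeast exposed to compound; growth scored against vehicle-only wells.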

Assay [4] in a line: NCI Yeast Anticancer Drug Screen. Data for the cln2 rad14 strain (AID 165).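 Note: 0% = growth equal to vehicle treated cultures.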 To be noted: S. cerevisiae cln2 rad14 strain, at 50.0 µM, stronger effect = higher value. Put shortly:
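Each compound was tested on cln2 rad14 yeast. Inhibition of growth was calculated against vehicle-exposed controls.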

Assay [5] in a line: NCI Yeast Anticancer Drug Screen. Data for the bub3 strain (AID 167). The settings on record: S. cerevisiae bub3 mutant strain, at 50.0 µM, stronger effect = higher value. In short, it runs like this:
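Inhibition values come from growth of compound-treated mutant yeast normalised to vehicle-treated controls.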

The nature of assay [6]: NCI Yeast Anticancer Drug Screen. Data for the mlh1 rad18 strain (AID 175). To be noted: S. cerevisiae mlh1 rad18 strain growth inhibition; at 50.0 µM; stronger effect = higher value. In short, it runs like this:
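Vehicle-treated cultures served as the reference for growth inhibition in a yeast strain carrying DNA damage repair alterations exposed to each compound.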

As to `NC(=Nc1ccc(S(=O)(=O)Nc2cnccn2)cc1)/N=C(/N)Nc1ccc(Br)cc1`, the growth inhibition in assay [1] is 4.2%; in assay [2], 3.9%; in assay [3], 15.7%; in assay [4], -4.65%; in assay [5] it was -5.65%; in assay [6] it was 27.1%.

In the case of `Cc1nc([N+](=O)[O-])cn1CC(Cl)Cn1cc([N+](=O)[O-])nc1C`, the growth inhibition in assay [1] was -4.65%; in assay [2], -12.4%; in assay [3] it was -18.7%; in assay [4], 9.7%; in assay [5], -25.1%; in assay [6], 14.2%.

For the compound `CCN(CC)CCCC(C)Nc1c2cc(OC)cc(C)c2nc2c(C)c(Cl)ccc12` (centres undefined), the growth inhibition in assay [1] was 21.6%; in assay [2] it was 50.6%; in assay [3] it was 13.8%; in assay [4], 19.2%; in assay [5], 4.35%; in assay [6], 29.4%.

In the case of `CNc1ccc(CC(=O)O)cc1`, the growth inhibition was -2.75% in assay [1]; 3.85% in assay [2]; -2.45% in assay [3]; -42% in assay [4]; -2.05% in assay [5]; 1.8% in assay [6].

As to `COc1ccccc1Nc1nc(N)nc(N)c1N`, the growth inhibition was 0.85% in assay [1]; -3.65% in assay [2]; 5% in assay [3]; -3.75% in assay [4]; -4.9% in assay [5]; 11.2% in assay [6].

Take `CC1(C#N)N(C(=O)c2ccccc2)c2ccccc2N1C(=O)c1ccccc1`: the growth inhibition in assay [1] was 18.6%; in assay [2] it was 50.2%; in assay [3], 46.2%; in assay [4] it was 27.2%; in assay [5] it was 36%; in assay [6] it was 24.9%.

For the compound `COc1ccccc1NS(=O)(=O)c1ccc2ncn(NS(=O)(=O)c3ccc(Cl)cc3)c(=O)c2c1`, the growth inhibition was 27.5% in assay [1]; 15.7% in assay [2]; 30.1% in assay [3]; 0.05% in assay [4]; 26% in assay [5]; 18.1% in assay [6].

For `CC(C)c1ccc(C=O)cc1`, the growth inhibition in assay [1] is 18.3%; in assay [2], 31%; in assay [3], -21.5%; in assay [4] it was -12.2%; in assay [5], -9.15%; in assay [6] it was 11.4%.

Consider `O=C(O)c1ccc(-n2cnc3c(=O)[nH]cnc32)cc1`, for which the growth inhibition in assay [1] was -8.6%; in assay [2], -12.9%; in assay [3] it was -13.3%; in assay [4], -9.45%; in assay [5] it was -4.9%; in assay [6] it was -7.85%.

In the case of `Cc1nc(-c2ccccc2)oc1-c1ccccc1`, the growth inhibition in assay [1] was 8.6%; in assay [2] it was -1.5%; in assay [3], -1.7%; in assay [4] it was 6.95%; in assay [5], 0.05%; in assay [6] it was -4.35%.

Turning to `Oc1c(Br)cc(CN(Cc2cc(Br)c(O)c(Br)c2)C2CCCCC2)cc1Br`, the growth inhibition is -2.75% in assay [1]; -6.5% in assay [2]; -21.3% in assay [3]; -15.7% in assay [4]; -23.1% in assay [5]; 5.4% in assay [6].

As to `O=C(Nc1cccc(C(=O)Nc2ccc3cc(S(=O)(=O)O)cc(S(=O)(=O)O)c3c2)c1)Nc1cccc(C(=O)Nc2ccc3cc(S(=O)(=O)O)cc(S(=O)(=O)O)c3c2)c1`, the growth inhibition in assay [1] is 6.8%; in assay [2], 34.1%; in assay [3], 9.25%; in assay [4] it was -3%; in assay [5], 3.65%; in assay [6] it was 33%.

Turning to `CNC(=O)OCc1c(C)oc(-c2ccc(Cl)c(Cl)c2)c1COC(=O)NC`, the growth inhibition in assay [1] is 47.5%; in assay [2], -7.15%; in assay [3], 34.5%; in assay [4], 24.1%; in assay [5], 12.3%; in assay [6], 14.4%.

For the compound `COc1ccc(/C=C2\N=C(c3ccc(N)cc3)OC2=O)cc1OC`, the growth inhibition in assay [1] was 10.1%; in assay [2], -0.05%; in assay [3], 13.2%; in assay [4] it was 20.1%; in assay [5] it was 10.3%; in assay [6] it was 19.9%.

With `CCOC(=O)c1ccc(C=O)cc1`, the growth inhibition in assay [1] was 15.5%; in assay [2], -5.75%; in assay [3], -4.95%; in assay [4], 6.25%; in assay [5], -5.8%; in assay [6], -11.5%.

Turning to `CS(=O)(=O)Cc1cc(-c2ccccc2)no1`, the growth inhibition in assay [1] was 15.1%; in assay [2], 28.1%; in assay [3], 8.7%; in assay [4], -3.4%; in assay [5], 7.75%; in assay [6], 9.85%.

On to `Cc1cc(C)c2c(c1)Nc1ccccc1P2c1ccccc1` (centres undefined), for which the growth inhibition was 11.2% in assay [1]; 14.2% in assay [2]; 48.2% in assay [3]; 31.1% in assay [4]; 44.6% in assay [5]; 53.6% in assay [6].

Consider `CN(C)CCNc1ccc(CO)c2sc3ccc(O)cc3c(=O)c12`, for which the growth inhibition in assay [1] was 11.4%; in assay [2], -3.65%; in assay [3], 12.1%; in assay [4], -32%; in assay [5], 12.2%; in assay [6] it was -9.25%.

`CCOC(=O)CNC=O`: the growth inhibition was 33.5% in assay [1]; -6.1% in assay [2]; -2.7% in assay [3]; 26.4% in assay [4]; -1.8% in assay [5]; 8.55% in assay [6].

With `O=C(CO)CC(=O)CCC(=O)Nc1cccc([N+](=O)[O-])c1`, the growth inhibition was -4.7% in assay [1]; 21.5% in assay [2]; 0% in assay [3]; 42.8% in assay [4]; -12.3% in assay [5]; -4.35% in assay [6].

As for `C[N+]1(C)CCC(O)CC1`, the growth inhibition in assay [1] is -5.5%; in assay [2] it was 7.2%; in assay [3], -3.1%; in assay [4], -13.4%; in assay [5] it was 14.9%; in assay [6] it was 1%.

Regarding `CCc1c(O)c2c([nH]c1=O)SC(C)(C)CC2=NCC(C)C`, the growth inhibition in assay [1] is -23.8%; in assay [2], -33.5%; in assay [3] it was -16.9%; in assay [4], -2.45%; in assay [5] it was -43.6%; in assay [6], 9.15%.

`CCC(=O)Oc1cccc(C)c1`: the growth inhibition in assay [1] was 13.8%; in assay [2], -8.4%; in assay [3] it was 2.05%; in assay [4], -10.6%; in assay [5], 4.2%; in assay [6], -15.4%.

Regarding `CCC(=O)OCCCCCCOC(=O)CC`, the growth inhibition in assay [1] is 18.3%; in assay [2], 6%; in assay [3], 12.5%; in assay [4], -15%; in assay [5] it was 19.9%; in assay [6], -5.9%.

For the compound `Cc1noc2c1NC(=O)OCC2`, the growth inhibition is 2.9% in assay [1]; 1.45% in assay [2]; -3.85% in assay [3]; -2% in assay [4]; 10.6% in assay [5]; -15.1% in assay [6].

With `CCCCCN(C(=O)c1ccccc1C(=O)N(CCCCC)c1ccccc1)c1ccccc1`, the growth inhibition in assay [1] was 15.3%; in assay [2], 7.85%; in assay [3], 15.8%; in assay [4] it was 30.6%; in assay [5], 3.4%; in assay [6], 42%.

`CCCCNC(C)=O`: the growth inhibition in assay [1] was 4.5%; in assay [2], -9.15%; in assay [3], -18.5%; in assay [4] it was -21.6%; in assay [5], -0.95%; in assay [6], -1.7%.

Consider `OCC1(F)CC1(c1ccccc1)c1ccccc1` (centres undefined), for which the growth inhibition in assay [1] is 0.45%; in assay [2] it was -2.85%; in assay [3], 7.45%; in assay [4], 12.7%; in assay [5], -13.4%; in assay [6], -22.6%.

`O=[N+]([O-])c1cc(C(F)(F)F)ccc1F`: the growth inhibition in assay [1] is -16%; in assay [2] it was -15.2%; in assay [3], -2.3%; in assay [4] it was -25.8%; in assay [5], -12.4%; in assay [6], -0.15%.

Consider `NC(CCCCNCc1ccccc1O)C(=O)O` (centres undefined), for which the growth inhibition in assay [1] is 10%; in assay [2], 14.2%; in assay [3], -1.7%; in assay [4], 7.45%; in assay [5], 20.7%; in assay [6] it was 25.9%.

Consider `COC(=O)/C=C1\C(=O)N(C(C)=O)c2ccccc21`, for which the growth inhibition in assay [1] is 12.3%; in assay [2] it was 16.1%; in assay [3], 72.2% (active); in assay [4], 40.1%; in assay [5], 50.6%; in assay [6], 76.4% (active).

Regarding `CC(=O)NCCc1ccc(C(=O)O)cc1`, the growth inhibition in assay [1] is -17%; in assay [2] it was -1%; in assay [3], 2.2%; in assay [4], -34.2%; in assay [5], -11.4%; in assay [6], 3.65%.

In the case of `CCOC(=O)NC(=O)c1cn(CCSCCOC(=O)NCCCCCCNC(=O)OCCSCCn2cc(C(=O)NC(=O)OCC)c(=O)[nH]c2=O)c(=O)[nH]c1=O`, the growth inhibition in assay [1] was 28.7%; in assay [2] it was 20.6%; in assay [3], 11.9%; in assay [4], 12.9%; in assay [5], -51.2%; in assay [6], 23.2%.

As to `CC1Cc2ccc(OCC(O)CO)cc2C1=O` (centres undefined), the growth inhibition in assay [1] was 7.35%; in assay [2], 1.8%; in assay [3], 11.1%; in assay [4], 15.1%; in assay [5] it was -0.2%; in assay [6], 1.7%.

`N#Cc1c(N)nc2c3c1NC(=O)C(C(N)=O)C3c1ccccc1O2` (centres undefined): the growth inhibition in assay [1] is 6.1%; in assay [2] it was -3.15%; in assay [3] it was 5.95%; in assay [4], 2%; in assay [5], -2.6%; in assay [6], -22.4%.

Take `COc1ccc(NC(=O)C(=O)Cc2nc3ccc([N+](=O)[O-])cc3[nH]c2=O)c(OC)c1`: the growth inhibition in assay [1] is 9.85%; in assay [2] it was 14.7%; in assay [3] it was -3.7%; in assay [4], 3.95%; in assay [5], 6.15%; in assay [6] it was 22.6%.

`CCCCCCC1OCCC(C)O1` (centres undefined): the growth inhibition in assay [1] is 7.6%; in assay [2], 5.95%; in assay [3] it was 16.9%; in assay [4], -10.3%; in assay [5] it was -22.4%; in assay [6], 12.9%.

With `O=S(=O)(CC(Br)c1ccccc1)c1ccccc1` (centres undefined), the growth inhibition is 44.7% in assay [1]; 6.15% in assay [2]; 5.05% in assay [3]; -4.3% in assay [4]; 60.5% in assay [5]; 45% in assay [6].

For the compound `CCC1(O)CC2CN(CCc3c([nH]c4ccccc34)C(C(=O)OC)(c3cc4c(cc3OC)N(C)C3C(O)(C(=O)NCCSSCCNC(=O)C5(O)C(O)C6(CC)C=CCN7CCC8(c9cc(C%10(C(=O)OC)CC%11CN(CCc%12c%10[nH]c%10ccccc%12%10)CC(O)(CC)C%11)c(OC)cc9N(C)C58)C76)C(O)C5(CC)C=CCN6CCC43C65)C2)C1` (centres undefined), the growth inhibition in assay [1] was 23.4%; in assay [2] it was 11.4%; in assay [3], 24.9%; in assay [4], 42.8%; in assay [5] it was 40.1%; in assay [6] it was 37.6%.

The record behind these values is PubChem BioAssay (NCI).
